Several values for one entry are separate records, joined by “and”; a condition that tells them apart may be missing. Equal entries are not always repeated. Records with an inconclusive call do not appear. Some structures have more than one record in an assay (separate samples or runs), and their calls can disagree. Activity calls are given as the source filed them. The calls were made as follows: active = hit-call score of the fitted dose curve at least 0.9, where 1 is the maximum; inconclusive = response in the unintended direction; inactive = score below 0.9.

In assay [1] the test system is zebrafish Estrogen Receptor (ER2a), gene 317734. The assay is described as follows: ATG_zfER2a_XSP2: Attagene TRANS-FACTORIAL Multi-Species (XSP2) HepG2 Assay for zebrafish Estrogen Receptor (ER2a) (AID 2283818).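 Also: hits raise reporter mRNA so AC50 reflects activation of zebrafish ER2a.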 The method, boiled down: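 Multiplexed trans-reporter readout: RT-PCR then capillary electrophoresis of reporter transcripts after 24 h compound treatment. Human HepG2 carries transfected zebrafish ER2a-Gal4 chimera; 3 nM 6-alpha-fluorotestosterone plus 1.5 nM norgestrel present. Induction scored against DMSO.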

Assay [2] has as its system chicken Androgen Receptor (AR), gene 422165. As to the kind of experiment: ATG_chAR_XSP2: Attagene TRANS-FACTORIAL Multi-Species (XSP2) HepG2 Assay for chicken Androgen Receptor (AR) (AID 2283819).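 Also: hits raise reporter mRNA above DMSO so potency is for activation.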 The method in brief: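 Readout is reporter mRNA induction via RT-PCR/capillary electrophoresis after 24 h chemical exposure, positive direction relative to DMSO. Transiently transfected HepG2 express chimeric chicken AR–GAL4; AR stimulated by 3 nM 6-alpha-fluorotestosterone and 1.5 nM norgestrel.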

Assay [3] can be described thus: ATG_M_19_XSP2: Attagene TRANS-FACTORIAL Multi-Species (XSP2) HepG2 Assay for M32 Transcription Factor (Internal Marker) (AID 2283822). The method, boiled down: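 Internal background marker in a multi-species nuclear receptor TRANS panel: transfected HepG2 cells exposed 24 h, with 3 nM 6-alpha-fluorotestosterone and 1.5 nM norgestrel present. Readout is RT-PCR of reporter transcripts resolved by capillary electrophoresis, gain-of-signal versus DMSO.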

For assay [4], the system named is zebrafish Estrogen Receptor (ER2b), gene 317733. As to the kind of experiment: ATG_zfER2b_XSP2: Attagene TRANS-FACTORIAL Multi-Species (XSP2) HepG2 Assay for zebrafish Estrogen Receptor (ER2b) (AID 2283823).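 Also: fitted upward as reporter gain over DMSO so potency reflects activation.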 The method, then: (§1) ATG_XSP2_multi-species_TRANS is a cell-based, multiplexed assay created by modifying the existing Attagene TRANS-FACTORIAL system to include a panel of nuclear receptors from some or all the following species: human (Homo sapiens), mouse (Mus musculus), frog (Xenopus laevis), zebrafish (Danio rerio), chicken (Gallus gallus), and turtle (Chrysemys picta). The ECOTOX-FACTORIAL format uses HepG2, a human liver cell line, with measurements taken at 24 hours after chemical dosing in a 24-well plate. Xsp2 included 3 nM 6-alpha-fluorotestosterone and 1.5 nM norgestrel to stimulate the androgen receptor.ATG_zfER2b_XSP2 is one of 29 assay components measured or calculated from the ATG_XSP2_multi-species_TRANS assay. It is designed to make measurements of mRNA induction, a form of inducible reporter, as detected with fluorescence intensity signals by Reverse transcription polymerase chain reaction (RT-PCR) and Capillary electrophoresis technology.The assay endpoint ATG_zfER2b_XSP2 was analyzed in the positive analysis fitting direction relative to DMSO as the negative control and baseline of activity. Using a type of inducible reporter, measures of mRNA for gain-of-signal activity can be used to understand the reporter gene at the transcription factor-level as they relate to the gene ER. Furthermore, this assay endpoint can be referred to as a primary readout, because this assay has produced multiple assay endpoints where this one serves a reporter gene function. To generalize the intended target to other relatable targets, this assay endpoint is annotated to the nuclear receptor intended target family, where the subfamily is steroidal.
(§2) Human liver HepG2 cells are transiently transfected with multiple reporter transcription units (MRTUs) in 6-well plates using FuGene 6 reagent (Roche; 3 ml FuGene/1 mg DNA). The MRTU constructs are regulated by a cis-regulating element (promoter). […] A major difference between the CIS and TRANS system is that in CIS activities of endogenous TFs are measured, whereas the TRANS assay evaluates changes in activities of exogenous, chimeric NR-Gal4 proteins. […] At the end of 24 hour incubation, total RNA was isolated using TriZol reagent (Invitrogen). The isolated RNA is then reverse-transcribed using oligo(dT) primer and Mo-MLV reverse transcriptase (Invitrogen) with DNAse I (Ambion) treatment for 30 min. […] The fragments were purified using Qiaquick PCR columns (Qiagen), analyzed on an ABI 3130xL genetic analyzer (Applied Biosystems) with peak positions identified by using a set of X-rhodamine (ROX)-labeled MapMarker1000 molecular weight standards (BioVentures). […]

Assay [5] concerns zebrafish Androgen Receptor (AR), gene 100005148. As to the kind of experiment: ATG_zfAR_XSP2: Attagene TRANS-FACTORIAL Multi-Species (XSP2) HepG2 Assay for zebrafish Androgen Receptor (AR) (AID 2283825).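 Also: hits raise reporter mRNA above DMSO so AC50 reflects agonist-type gain.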 The method, boiled down:
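After 24 h compound exposure in medium with 3 nM 6-alpha-fluorotestosterone plus 1.5 nM norgestrel, HepG2 cells carrying zebrafish AR–GAL4 reporter constructs were assessed for reporter mRNA gain by RT-PCR and capillary electrophoresis.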

The subject of assay [6] is frog Estrogen Receptor (ER2), gene 100174814. The assay is described as follows: ATG_frER2_XSP2: Attagene TRANS-FACTORIAL Multi-Species (XSP2) HepG2 Assay for frog Estrogen Receptor (ER2) (AID 2283828). The method, then: as §1, with “receptor.ATG_frER2_XSP2” for “receptor.ATG_zfER2b_XSP2”, “ATG_frER2_XSP2” for “ATG_zfER2b_XSP2”
Human liver HepG2 cells are transiently transfected with multiple reporter transcription units (MRTUs) in 6-well plates using FuGene 6 reagent (Roche; 3 ml FuGene/1 mg DNA). The MRTU constructs are regulated by a cis-regulating element (promoter). […] A major difference between the CIS and TRANS system is that in CIS activities of endogenous TFs are measured, whereas the TRANS assay evaluates changes in activities of exogenous, chimeric NR-Gal4 proteins. […] At the end of 24 hour incubation, total RNA was isolated using TriZol reagent (Invitrogen). The isolated RNA is then reverse-transcribed using oligo(dT) primer and Mo-MLV reverse transcriptase (Invitrogen) with DNAse I (Ambion) treatment for 30 min. The one-tenth of the produced cDNA was amplified by PCR using Taq DNA polymerase (Invitrogen) and two reporter sequence-specific primers. The PCR products were fluorescently labeled by primer extension with 6-arboxyfluorescein (6-FAM) 5'-labeled reporter sequence-specific primer (2 min at 95 C, 20 s at 68 C and 10 min at 72 C) and these products were digested with 5U of HpaI (New England Biolabs) for 2h at 37 C. The fragments were purified using Qiaquick PCR columns (Qiagen), analyzed on an ABI 3130xL genetic analyzer (Applied Biosystems) with peak positions identified by using a set of X-rhodamine (ROX)-labeled MapMarker1000 molecular weight standards (BioVentures). The raw capillary electrophoresis data was processed using Attagraph software (Attagene).

Assay [7] concerns the target chicken Estrogen Receptor (ERa), ESR1 (gene 396099) (UniProt P06212). The assay is described as follows: ATG_chERa_XSP2: Attagene TRANS-FACTORIAL Multi-Species (XSP2) HepG2 Assay for chicken Estrogen Receptor (ERa) (AID 2283817).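 Also: actives raise reporter signal above DMSO so AC50 reflects ER activation.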 The method, boiled down: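 Reporter mRNA induction read by RT-PCR, fluorescent labelling and capillary electrophoresis after 24 h exposure; positive-direction fit against DMSO baseline. HepG2 cells transfected with multiplexed GAL4-UAS units including chicken ERa chimera; medium contained 3 nM 6-alpha-fluorotestosterone plus 1.5 nM norgestrel.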

Assay [8] deals with frog Estrogen Receptor (ER), gene 398734. The assay is described as follows: ATG_frER1_XSP2: Attagene TRANS-FACTORIAL Multi-Species (XSP2) HepG2 Assay for frog Estrogen Receptor (ER) (AID 2283821).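 Also: hits raise reporter mRNA above DMSO baseline so potency means agonist or activator.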 The method, boiled down:
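HepG2 cells transiently transfected with multiplexed GAL4-UAS reporter units expressing chimeric NR-Gal4 proteins (TRANS format) were dosed for 24 h. Reporter mRNA was quantified by RT-PCR, FAM primer extension, HpaI digestion and capillary electrophoresis; gain of signal relative to DMSO.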

Assay [9] has as its system frog Androgen Receptor (AR), gene 399456. As to the kind of experiment: ATG_frAR_XSP2: Attagene TRANS-FACTORIAL Multi-Species (XSP2) HepG2 Assay for frog Androgen Receptor (AR) (AID 2283824).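 Also: reporter mRNA from GAL4-UAS units driven by Xenopus AR-Gal4 chimera; actives raise reporter signal above DMSO so AC50 reflects agonist-like induction.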 Here is the method:
as §1, with “receptor.ATG_frAR_XSP2” for “receptor.ATG_zfER2b_XSP2”, “ATG_frAR_XSP2” for “ATG_zfER2b_XSP2”, “AR.” for “ER.”
as §2

Assay [10] concerns the target human Androgen Receptor (AR), AR (gene 367) (UniProt P10275). The assay is described as follows: ATG_hAR_XSP2: Attagene TRANS-FACTORIAL Multi-Species (XSP2) HepG2 Assay for human Androgen Receptor (AR) (AID 2283820). The method in brief: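 Reporter transcripts were measured by RT-PCR and capillary electrophoresis 24 h post-dosing, with gain of signal fitted against DMSO. Transiently transfected HepG2 cells expressed chimeric NR-Gal4 on GAL4-UAS reporters, with AR stimulated by 3 nM 6-alpha-fluorotestosterone and 1.5 nM norgestrel.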

chicken Estrogen Receptor (ERa), ESR1 (gene 396099), sequence (P06212 whole entry, looked up, the tested form may be a part): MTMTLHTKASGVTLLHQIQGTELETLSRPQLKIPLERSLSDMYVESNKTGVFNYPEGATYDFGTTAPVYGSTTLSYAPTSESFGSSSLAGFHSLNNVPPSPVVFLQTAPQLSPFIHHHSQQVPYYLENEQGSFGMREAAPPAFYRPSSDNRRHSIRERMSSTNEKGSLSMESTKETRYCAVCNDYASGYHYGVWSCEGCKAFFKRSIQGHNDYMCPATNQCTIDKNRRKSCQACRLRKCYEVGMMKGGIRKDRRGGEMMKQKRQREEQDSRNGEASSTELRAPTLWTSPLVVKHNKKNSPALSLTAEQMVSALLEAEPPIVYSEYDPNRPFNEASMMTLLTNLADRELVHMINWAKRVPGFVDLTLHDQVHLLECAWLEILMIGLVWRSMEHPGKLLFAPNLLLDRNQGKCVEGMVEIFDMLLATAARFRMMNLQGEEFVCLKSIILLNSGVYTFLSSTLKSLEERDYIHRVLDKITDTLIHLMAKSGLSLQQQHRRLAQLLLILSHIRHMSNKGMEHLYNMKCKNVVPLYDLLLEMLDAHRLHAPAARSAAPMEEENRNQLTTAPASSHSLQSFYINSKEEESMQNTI
human Androgen Receptor (AR), AR (gene 367), sequence (P10275 whole entry, looked up, the tested form may be a part): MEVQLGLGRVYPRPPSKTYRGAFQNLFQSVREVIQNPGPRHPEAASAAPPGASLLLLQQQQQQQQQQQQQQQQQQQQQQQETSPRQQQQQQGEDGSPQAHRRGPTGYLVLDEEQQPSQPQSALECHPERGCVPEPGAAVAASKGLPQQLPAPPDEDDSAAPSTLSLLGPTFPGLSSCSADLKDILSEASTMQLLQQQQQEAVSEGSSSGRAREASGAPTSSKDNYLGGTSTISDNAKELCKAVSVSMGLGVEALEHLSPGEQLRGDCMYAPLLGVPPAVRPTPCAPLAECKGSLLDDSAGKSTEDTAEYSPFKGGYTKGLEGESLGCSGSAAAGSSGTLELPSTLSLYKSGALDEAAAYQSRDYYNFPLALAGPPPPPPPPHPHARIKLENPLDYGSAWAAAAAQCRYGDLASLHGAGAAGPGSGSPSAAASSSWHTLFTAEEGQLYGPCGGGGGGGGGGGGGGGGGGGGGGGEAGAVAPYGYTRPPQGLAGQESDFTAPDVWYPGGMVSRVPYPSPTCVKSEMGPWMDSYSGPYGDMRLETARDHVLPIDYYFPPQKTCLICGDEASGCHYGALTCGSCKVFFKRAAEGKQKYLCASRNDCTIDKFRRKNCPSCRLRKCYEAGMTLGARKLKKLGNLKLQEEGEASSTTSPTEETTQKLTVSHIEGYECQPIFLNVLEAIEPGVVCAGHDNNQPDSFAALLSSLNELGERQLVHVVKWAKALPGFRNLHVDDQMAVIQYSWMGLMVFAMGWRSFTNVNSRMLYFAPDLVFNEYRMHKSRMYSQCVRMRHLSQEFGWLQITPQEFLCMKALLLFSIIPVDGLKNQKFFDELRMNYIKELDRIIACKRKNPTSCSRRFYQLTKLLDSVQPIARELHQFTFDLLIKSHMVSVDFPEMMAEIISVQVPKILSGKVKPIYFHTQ

On to `CN(C)C(=N)N=C(N)N`, for which the result in assay [1], in assay [2], in assay [3], in assay [4], in [5] and in [6] was inactive.

Broadly, the AC50 is the concentration giving half of the maximal activity seen. For the compound `O=C(Oc1ccccc1)c1ccc(O)cc1`, the AC50 in assay [7] is 27.8 µM (active); in assay [1], 63.9 µM (active) and 27.7 µM (active); in [8], 27.2 µM (active); in assay [4], 51.2 µM (active) and 4.93 µM (active); in assay [6] it was 72.4 µM (active) and 4.8 µM (active). The compound was classed as inactive in assay [7], in assay [2], in assay [8], in assay [3], in [9] and in assay [5].

Regarding `CCCCCCCCCCCCN`, the AC50 in [7] is 48.3 µM (active); in assay [1] it was 46.7 µM (active); in assay [6], 55.1 µM (active). Besides, the compound was classed as inactive in assay [1], in assay [2], in assay [8], in assay [3], in assay [4] and in [9].

As for `O=c1cc(-c2ccccc2)oc2cc(O)cc(O)c12`, the AC50 in assay [7] is 7.18 µM (active) and 2.51 µM (active); in assay [1], 6.82 µM (active) and 2.26 µM (active); in [2] it was 1.51 µM (active); in assay [10], 23.8 µM (active); in [4], 14.2 µM (active) and 5.28 µM (active); in assay [9], 1.19 µM (active). Moreover, the AC50 in assay [6] was 4.67 µM (active) and 2.26 µM (active). In addition, the outcome in assay [2], in assay [10], in [8] and in [9] was inactive.

Consider `CN(CCOc1ccc(CC2SC(=O)NC2=O)cc1)c1ccccn1` (centres undefined), for which the call in assay [8] and in [6] was inactive.

The values above are taken from PubChem BioAssay (EPA / NIEHS).
